The list is not random: actives were taken first. Their share in the collection is about 4.5%.
PfHsp90 set2: inhibits growth of yeast expressing Plasmodium falciparum Hsp90; S. cerevisiae expressing PfHsp90, BacTiter-Glo ATP, 48 h; yeast lacking PDR1 and PDR3 efflux regulators; inhibition, % at 9.4 µM; 310,000 tested, 0.32% active; AID 504621;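 active = every replicate shows inhibition above about 80%, whatever the replicate mean, limit read from the data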
tim10-1 inh: inhibits growth of tim10-1 mutant yeast. 330,000 tested, 2.2% active. S. cerevisiae tim10-1 ts strain growth, BacTiter-Glo, 24 h. inhibition, % at 20 µM;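 active = inhibition of at least 40%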;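 note: mutant grown at 25 °C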
NLRP3 yeast inh: NALP3 inhibition in yeast | Yeast reconstituted NLRP3/ASC/caspase-1, beta-gal luminescence, 24 h | 330,000 tested, 0.39% active | inhibition, % at 10 µM;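 active = inhibition of 50% or more; inactive = inhibition below 50%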
tim23-1 inh: inhibits growth of tim23-1 mutant yeast; S. cerevisiae tim23-1 growth, BacTiter-Glo luminescence, 24 h; inhibition, % at 20 µM; 330,000 tested, 1.3% active; AID 463212;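 active = growth inhibition of the mutant yeast at or above 50%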;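 note: temperature-sensitive mutant grown at 25 °C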
SKKanGAS inh: inhibitors of SKKanGAS S. pyogenes growth in kanamycin (SK-promoter or general growth effect) | BacTiter-Glo, 6 h | inhibition, % at 7.5 µM | 300,000 tested, 1.3% active;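 active = mean replicate score, as percent of positive control median, at least 50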;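 note: strain carries kanamycin resistance gene driven by streptokinase promoter and grows in 40 µg/ml kanamycin; loss of luminescence reflects streptokinase promoter inhibition or plain growth inhibition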
TIM10 inh: inhibits growth of TIM10 yeast strain. S. cerevisiae TIM10 strain growth, BacTiter-Glo luminescence, 24 h. inhibition, % at 10 µM. 330,000 tested, 1.4% active;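 active = inhibition of 40% or more at the single tested concentration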;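 note: wild-type TIM10 isogenic control strain grown at permissive 25 °C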
tim10-1 confirm: confirmation of tim10-1 mutant yeast growth inhibitors | shares compounds with tim10-1 inh | S. cerevisiae tim10-1 ts strain growth, BacTiter-Glo, 24 h | inhibition, % at 20 µM | 7,400 tested, 56% active;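 active = inhibition of yeast growth at or above a set limit in either of two repeat tests at 20 µM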;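 note: tim10-1 mutant grown at permissive 25 °C to find synthetic lethal compounds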
Numbers stand for hits.

How did O=C(c1cc2c(s1)CCCCC2)N1CCN(c2ncccn2)CC1 do in these assays?
PfHsp90 set2: inactive; tim10-1 inh: 45; NLRP3 yeast inh: inactive; tim23-1 inh: inactive; SKKanGAS inh: inactive; TIM10 inh: inactive; tim10-1 confirm: inactive

What do the screens show for `COc1cccc(NC(=O)C(=O)NCCCN2CCCC2=O)c1`?
PfHsp90 set2: inactive; tim10-1 inh: inactive; NLRP3 yeast inh: inactive; tim23-1 inh: inactive; SKKanGAS inh: inactive; TIM10 inh: inactive

Results for N/C(=N\OC(=O)CCCOc1ccccc1)c1cccc([N+](=O)[O-])c1 ?
PfHsp90 set2: inactive; tim10-1 inh: 55; NLRP3 yeast inh: inactive; tim23-1 inh: inactive; SKKanGAS inh: inactive; TIM10 inh: inactive; tim10-1 confirm: 46

What do the screens show for `O=C(CSCC(=O)Nc1ccccc1)N/N=C/c1c(O)ccc2ccccc12`?
PfHsp90 set2: inactive; tim10-1 inh: 42; NLRP3 yeast inh: inactive; tim23-1 inh: inactive; SKKanGAS inh: inactive; TIM10 inh: inactive; tim10-1 confirm: inactive

Results for CN(C(=S)NC1CCCCC1)C1(c2ccccc2Cl)CCCCC1=O (centres undefined) ?
PfHsp90 set2: inactive; tim10-1 inh: 46; NLRP3 yeast inh: inactive; tim23-1 inh: inactive; SKKanGAS inh: inactive; TIM10 inh: inactive; tim10-1 confirm: 35

How did O=C(N/N=C/c1ccc(O)c2ncccc12)c1cccc(Br)c1 do in these assays?
PfHsp90 set2: 104; tim10-1 inh: 52; NLRP3 yeast inh: inactive; tim23-1 inh: inactive; SKKanGAS inh: inactive; TIM10 inh: inactive; tim10-1 confirm: inactive

What do the screens show for `Cc1csc(NC(=O)CCn2c(=O)oc3ccc(Cl)cc32)n1`?
PfHsp90 set2: inactive; tim10-1 inh: 43; NLRP3 yeast inh: inactive; tim23-1 inh: inactive; SKKanGAS inh: inactive; TIM10 inh: inactive; tim10-1 confirm: inactive

How did N#CCCN(Cc1ccccc1)C(=S)NC(=O)c1ccccc1 do in these assays?
PfHsp90 set2: inactive; tim10-1 inh: 40.1; NLRP3 yeast inh: inactive; tim23-1 inh: inactive; SKKanGAS inh: inactive; TIM10 inh: inactive; tim10-1 confirm: inactive

Results for O=C(CN1C(=O)NC2(CCCC2)C1=O)NCCc1ccc(Cl)cc1Cl ?
tim10-1 inh: inactive; NLRP3 yeast inh: inactive; tim23-1 inh: inactive; TIM10 inh: inactive

How did C=CCN(c1nc(C)cc(OC)n1)S(=O)(=O)c1ccccc1 do in these assays?
PfHsp90 set2: inactive; tim10-1 inh: inactive; NLRP3 yeast inh: inactive; tim23-1 inh: inactive; SKKanGAS inh: inactive; TIM10 inh: inactive

How did COc1cc2c(C(=O)N3CCN(C)CC3)c(C)n(-c3ccccc3)c2cc1Br do in these assays?
PfHsp90 set2: inactive; tim10-1 inh: 50; NLRP3 yeast inh: inactive; tim23-1 inh: inactive; SKKanGAS inh: inactive; TIM10 inh: inactive; tim10-1 confirm: inactive

How did N#Cc1nc(-c2ccccc2F)oc1N1CCN(C(=O)c2ccco2)CC1 do in these assays?
PfHsp90 set2: inactive; tim10-1 inh: inactive; NLRP3 yeast inh: inactive; tim23-1 inh: inactive; SKKanGAS inh: inactive; TIM10 inh: inactive

What do the screens show for `CC(C)C(NC(=O)c1cccc(S(=O)(=O)N2CCOCC2)c1)C(=O)NCc1ccc(Cl)cc1` (centres undefined)?
PfHsp90 set2: inactive; tim10-1 inh: inactive; NLRP3 yeast inh: inactive; tim23-1 inh: inactive; TIM10 inh: inactive

How did C=CCc1cccc(CNc2nc3ccccc3n2C(C)C)c1O do in these assays?
PfHsp90 set2: inactive; tim10-1 inh: 43; NLRP3 yeast inh: inactive; tim23-1 inh: inactive; SKKanGAS inh: inactive; TIM10 inh: inactive; tim10-1 confirm: 34

How did Cc1cc(Cl)cc(Cl)c1OCCN1CCCC1 do in these assays?
PfHsp90 set2: inactive; tim10-1 inh: inactive; NLRP3 yeast inh: inactive; tim23-1 inh: inactive; SKKanGAS inh: inactive; TIM10 inh: inactive

How did Cn1c(=O)n(C)c2cc(NS(=O)(=O)c3ccccc3[N+](=O)[O-])ccc21 do in these assays?
PfHsp90 set2: inactive; tim10-1 inh: inactive; NLRP3 yeast inh: inactive; tim23-1 inh: inactive; SKKanGAS inh: inconclusive; TIM10 inh: inactive

How did Cc1ccc2c(c1)CCCN2C(=O)c1cc(C)on1 do in these assays?
PfHsp90 set2: inactive; tim10-1 inh: inactive; NLRP3 yeast inh: inactive; tim23-1 inh: inactive; SKKanGAS inh: inactive; TIM10 inh: inactive

Results for CN(C)S(=O)(=O)N1CCN(CC(O)COc2ccc3cc(Br)ccc3c2)CC1 (centres undefined) ?
PfHsp90 set2: inactive; tim10-1 inh: inactive; NLRP3 yeast inh: inactive; tim23-1 inh: inactive; SKKanGAS inh: inactive; TIM10 inh: inactive

Results for Cc1oc2ccc(O)cc2c1C(=O)c1ccc(Cl)cc1 ?
PfHsp90 set2: inactive; tim10-1 inh: inactive; NLRP3 yeast inh: inactive; tim23-1 inh: inactive; SKKanGAS inh: inactive; TIM10 inh: inactive

How did CC1C(=O)C(C)C(c2ccc(Br)cc2)NC1c1ccc(Br)cc1 (centres undefined) do in these assays?
PfHsp90 set2: inactive; tim10-1 inh: 48; NLRP3 yeast inh: inactive; tim23-1 inh: inactive; SKKanGAS inh: inactive; TIM10 inh: inactive; tim10-1 confirm: inactive

How did Cc1cc(OCC(=O)NCCc2cccc(F)c2)c2c(C)cc(=O)oc2c1 do in these assays?
PfHsp90 set2: inactive; tim10-1 inh: inactive; NLRP3 yeast inh: inactive; tim23-1 inh: inactive; SKKanGAS inh: inactive; TIM10 inh: inactive

How did COc1ccc(-c2cc(-c3ccccc3)c(C#N)c(SCC(=O)Nc3ncc(C)s3)n2)cc1 do in these assays?
PfHsp90 set2: inactive; tim10-1 inh: 42; NLRP3 yeast inh: inactive; tim23-1 inh: inactive; SKKanGAS inh: inactive; TIM10 inh: inactive; tim10-1 confirm: inactive

What do the screens show for `CC(C)(C)OC(=O)N[C@@H](Cc1ccccc1)c1nnc(S(=O)(=O)Cc2cccc(F)c2)o1`?
tim10-1 inh: 59.2; NLRP3 yeast inh: inactive; tim23-1 inh: inactive; SKKanGAS inh: inconclusive; TIM10 inh: inactive; tim10-1 confirm: 50.5

Results for C/C1=C\CCC2C(/C=C(\C)CC1)OC(=O)C2CN1CCCCC1 (centres undefined) ?
PfHsp90 set2: inactive; tim10-1 inh: 40; NLRP3 yeast inh: inactive; tim23-1 inh: inactive; SKKanGAS inh: inactive; TIM10 inh: inactive; tim10-1 confirm: 43

How did CCOc1ccccc1NC(=S)NCCc1ccccc1 do in these assays?
PfHsp90 set2: inactive; tim10-1 inh: 42; NLRP3 yeast inh: inactive; tim23-1 inh: inactive; SKKanGAS inh: inactive; TIM10 inh: inactive; tim10-1 confirm: inactive

What do the screens show for `C=CCNC(=O)/C(C#N)=C/c1ccc(C)o1`?
PfHsp90 set2: inactive; tim10-1 inh: inactive; NLRP3 yeast inh: inactive; tim23-1 inh: inactive; SKKanGAS inh: inactive; TIM10 inh: inactive

What do the screens show for `O=c1c2ccccc2c(-c2n[nH]c(=S)o2)nn1Cc1ccccc1`?
PfHsp90 set2: inactive; tim10-1 inh: inactive; NLRP3 yeast inh: inactive; tim23-1 inh: inactive; SKKanGAS inh: inactive; TIM10 inh: inactive

Compound activity deposited in PubChem BioAssay by several laboratories.
